Experimental data reported in the OligoGym collection.

Target: TCEANC2
Assay: pooled miR-30 sensor sort-seq; sequence = guide strand
Conditions: shRNA
Also: reference of the scale not given here.

| Sequence | sensor-assay potency score (higher = more potent) |
| --- | --- |
| TATAGTAGTAACTTCATCTGAC | 0.875 |
| TTTTCTTCTTTAATTCTTGTAA | -0.255 |
| TTGAGTTTCAGTTACCTGCAGG | -0.555 |
| TTACGCATCTTGTTCACAGTGT | 0.769 |
| TTCTACAACCACAACTCTCTTC | -0.1 |
| TTCACAGTGTGACCTATCCTTG | -0.944 |

Target: TCERG1
Assay: as above
Conditions: shRNA

| Sequence | sensor-assay potency score (higher = more potent) |
| --- | --- |
| TTGTGCTTGCACTTGTGCCTGG | 0.389 |
| TTTATTATCGTCTCTCTTCCGT | 0.45 |
| TGGATCGACAGCATTGTCGGAG | -0.29 |
| TTATTATCGTCTCTCTTCCGTT | -0.906 |
| TTGATGAACTATCTACTGCTTT | -0.0553 |
| TATCAGACCATGACACATCTGA | 0.29 |
| TACATACTGATCAAACACCTGT | 0.349 |
| TTGTCTTTTACTTTGCTCCATC | -0.934 |
| TTGCTTTGAATCTTGAATCTTT | 0.533 |
| TGAATCTTGAATCTTTAGCATG | -1.15 |
| TTCTGATTGCTGAATAACCTTA | -0.804 |
| TTAATCTTCTCTTCTAACTTTT | -0.478 |

Target: TCL1B
Assay: as above
Conditions: shRNA

| Sequence | sensor-assay potency score (higher = more potent) |
| --- | --- |
| TGCTCCATAGAGTCAATCTGGC | -0.928 |
| TGTTAGGACCAGCTGCTCCATA | -1.25 |
| ATGCTGGGTTCATATCTGCTGC | -1.39 |
| TTAATTAACCAGTACTGTGAGG | -0.714 |
| TCCTCATCTTCGTAGATGCCAG | -1.52 |
| TTTCCCAGAAACTGGAATCCGC | -0.902 |
| TTGAACCGCACGACCACAGTCA | -0.246 |
| TACATGAAGATCCTCACTGAGG | -0.791 |
| AACTGGAATCCGCTGCTCGGTA | -1.06 |
| TCTGCTATTTCCCAGAAACTGG | -1.48 |
| TCTGGATCCACAGACGGCCAGG | -1.15 |
| TTCATATCTGCTGCCCTGGGAG | -0.879 |

Target: TCTN3
Assay: as above
Conditions: shRNA

| Sequence | sensor-assay potency score (higher = more potent) |
| --- | --- |
| TTGTCTACACAAACCCAGCTTG | -0.828 |
| TTTTACTCTCTAGGAAACCTGC | -1.11 |
| TTAGAATCCATGAAAACTCTTG | 0.212 |
| TATAGGAATCGAACTCCTGATA | -0.82 |
| TATATCATCAGTCAGAGCCAAG | -1.46 |
| TTGGTCTCTATCTCATAGGTGA | -0.211 |
| TTTTAACAGAGCAACTTCCATT | -0.964 |
| TGTAACTTGCTGAGAATCCTGT | 0.381 |
| TTACTCTCTAGGAAACCTGCAG | 0.205 |
| TAACTTGCTGAGAATCCTGTAT | -0.198 |
